LASV entry inh: Lassa virus entry inhibition | Lassa virus pseudotype entry inhibition, cell reporter | Potency, µM (series often up to 37.9 µM), hits mostly inhibitors | actives 1.2% (n = 300,000); calls by dose curve; tested in HEK293 cells; also: nearly all actives have a fitted effect of over 50% in size
CHX counter: affects cycloheximide protein synthesis inhibition readout, counter-screen | AID 2314 | max response, % | cell reporter, cycloheximide protein synthesis inhibition counterscreen | actives 12% (n = 300,000); in the data active = max response mostly above about 13%, no sharp cut-off; inactive = mostly below about 14%; also: read at 38.3 µM for the half of the compounds with a filed dose
MARV entry inh: blocks Marburg virus binding to or entry into cells. Marburg virus pseudotyped entry inhibition, cell reporter. Potency, µM (top dose mostly 37.8 µM), usual class: inhibitors. actives 1.8% (n = 300,000). AID 540276; calls by dose curve; tested in HEK293 cells
Shiga toxin inh: blocks Shiga toxin action in Vero cells. Vero cells, Shiga toxin protein synthesis inhibition reporter. inhibition, % at 38.7 µM. actives 9.2% (n = 290,000). AID 2315; in the data active = inhibition mostly above about 28%, no sharp cut-off; inactive = mostly below about 43%
Numbers stand for hits; n = inactive; u = inconclusive; x = no result given; + = active, no number. Only some compounds are listed: those with a hit (about 12% of all), similar ones and a draw of the others.

SMILES	LASV entry inh	CHX counter	MARV entry inh	Shiga toxin inh
Cn1ccsc1=NC(=O)c1ccc(=O)[nH]c1	x	n	x	n
O=C(Nc1ccc(F)c(F)c1)c1oc2ccccc2c1NC(=O)C1CCCO1 (centres undefined)	n	n	n	n
COc1ccc(OC)c(C2=Nn3c(nnc3-c3ccncc3)SC2)c1	u	x	3.98µM	x
Nc1cc(=O)[nH]c(=O)n1-c1cccc(F)c1	n	n	n	n
O=C1c2ccccc2C(=O)c2cc(N3CCCCC3)ccc21	3.2µM	x	4µM	x
O=Cc1cccc(OCc2cccc3ccccc23)c1	u	34	n	63
COc1ccc(-c2cc3ccc(OCC(N)=O)cc3oc2=O)cc1OC	x	n	x	n
CCN(CCCC(=O)c1ccc(F)cc1)CCc1ccccc1	u	n	3.5µM	n
COc1ccc(NC(=O)c2sc3ncn(CC(=O)N4CCCCC4)c(=O)c3c2C)cc1OC	x	n	x	n
CCOC(=O)c1c(C)[nH]c(C(=O)COC(=O)C2CC2C)c1C (centres undefined)	u	47	u	60
Cc1cccnc1NC(=O)CCc1nnc2ccc(N3CCC4(CC3)OCCO4)nn12	x	n	x	n
C=CCOC(=O)C1(C(NC(=O)OC)c2ccccc2)C(=O)Cc2ccccc21 (centres undefined)	x	x	n	x
COc1cc(OC)c2c(=O)cc(-c3cccnc3)oc2c1	x	n	x	n
Cc1ccc(NC(=O)CCNC(=O)c2ccco2)cc1F	n	12.8	n	n
COc1ccc([C@]23Cc4ccccc4C(O2)c2c(c4ccc(OC)cc4oc2=O)O3)cc1	x	38	n	+
COc1ccccc1C(=O)ON=C1c2ccccc2-c2ccccc21	u	18.9	u	n
CSc1nc2ccsc2c(=O)n1-c1ccccc1	n	n	n	n
CN(C)CCCN(C(=O)c1ccc(S(=O)(=O)N2CCCC2)cc1)c1nc2ccc(Br)cc2s1	u	n	10µM	n
NNC(=O)CNC(=O)c1cccc(Br)c1	n	n	n	n
O=C(O)c1ccc(N/N=C/c2ccc(-c3cccc(Cl)c3)o2)cc1	x	60	x	82
CCOC(=O)c1csc(COc2ccc(OC)cc2)n1	u	61.0	u	122.1
CCN(CC)c1ccc(N=Cc2ccc(N(CC)CC)cc2O)cc1	x	n	n	n
Cc1cccc(C)c1NC(=O)CN(C)C(=O)Cc1cccc(C(F)(F)F)c1	u	n	n	31.4
O=C(Nc1ccc(Cl)c(S(=O)(=O)N2CCOCC2)c1)c1cn2ccccc2n1	u	n	n	n
Cc1ccc(-c2cc(-c3ccc(F)cc3)n[nH]2)c(O)c1	n	51	u	101
SMILES	LASV entry inh	CHX counter	MARV entry inh	Shiga toxin inh
O=C(NCCSCc1ccco1)Nc1ccc(Cl)cc1	n	28.7	n	100.8
CCSc1ccccc1-c1nc(-c2ccncc2)no1	x	26	x	n
COc1ccc(-c2cc(C(=O)NC3=NCCS3)c3ccccc3n2)cc1OC	n	27	u	n
c1ccc2nc(-c3ccc4c(c3)OCO4)ccc2c1	x	55	x	71
O=C(Nc1ccc2c(c1)CCC2)C1CCCO1 (centres undefined)	n	39	u	53
Cc1ccc(C)c(NC(=O)c2cc[n+](C)cc2)c1	u	n	n	n
O=C(CCCCn1c(=S)[nH]c2ccsc2c1=O)NCc1ccc2c(c1)OCO2	x	n	n	n
CN(C)c1ccc(C(C(=O)NC2CCCCC2)N(Cc2ccco2)C(=O)c2snc(C(N)=O)c2N)cc1 (centres undefined)	13µM	n	3.5µM	n
CCN(CC)CCNC(=O)C(Oc1ccccc1)Oc1ccccc1	n	n	u	n
CCn1c(N2CCN(S(=O)(=O)c3ccc(OC)cc3)CC2)nc2ccccc21	8.9µM	n	u	n
Cc1nc2ccc(NC(=S)NCc3ccccc3)cc2nc1C	n	27	n	n
CCCCCn1c(=O)[nH]c2cc(C(=O)Nc3ccc(F)c(F)c3)ccc2c1=O	n	x	n	x
O=C(O)c1ccc(Cn2nnc3sc4c(c3c2=O)CCCC4)cc1	n	41.3	n	166.6
CCc1cc[n+](-c2nc3ccccc3nc2[N-]S(=O)(=O)c2ccc(Br)s2)cc1	n	13	n	n
CCc1nnc(NC(=O)C2Cc3ccccc3CN2S(=O)(=O)CC)s1 (centres undefined)	n	n	n	n
CCc1ccc(NC(=S)N2CCCC(C(F)(F)F)C2)cc1 (centres undefined)	u	16.2	u	n
CCCCN1CC(O)=C(c2nc3ccccc3[nH]2)C1=N	n	47	n	n
COc1ccc(C(C)(C)C)cc1NC(=O)Nc1ccc2c(c1)OCO2	n	n	u	n
CC(C)C(NC(=O)c1ccc(Cl)cc1)C(=O)NC1=NCCS1 (centres undefined)	n	n	n	n
O=c1ccc(N=Nc2ccccc2)ccc1O	u	23.1	n	n
O=C1NC(=S)N/C1=C/c1cccnc1	x	n	x	n
CCCn1nnc(NC(=O)c2cccc(OCC)c2)n1	n	45	n	130
Cc1cc(=O)oc2cc(NC(=O)CC(N)C(=O)O)ccc12 (centres undefined)	x	n	x	n
Clc1cccc(N2CCN(Cc3nc(-c4ccccc4)no3)CC2)c1	x	n	x	n
CCCOc1ccc(C(=O)NC(=S)NNC(=O)c2c(-c3ccccc3)noc2C)cc1	x	n	x	n
SMILES	LASV entry inh	CHX counter	MARV entry inh	Shiga toxin inh
COc1ccc(CNC(=O)c2cnn(-c3ccc(C)cc3)c2-n2cccc2)cc1OC	n	x	x	x
CC1CCCN(C(=O)c2nn(C)c3c2CSc2ccccc2-3)C1 (centres undefined)	x	18	x	n
Cc1cccc(OCC(=O)N2CCC(c3ccccc3)C2)c1 (centres undefined)	n	30	u	79
O=C1OC(c2ccc3c(c2)OCO3)N(C(=O)c2ccc(Cl)c(Cl)c2)c2ccccc21 (centres undefined)	n	38.8	u	117.5
Cc1cc(C)cc(N2CCn3c2nc2c3c(=O)n(CCCc3ccccc3)c(=O)n2C)c1	n	x	x	x
CN1CCCN(C(=O)Cc2c(Cl)cccc2Cl)c2nc3ccccc3nc21	u	n	n	n
Cc1ccc2nc(-c3ccc(Cl)c(NC(=O)c4cccc([N+](=O)[O-])c4C)c3)oc2c1	n	x	n	x
COC(=O)c1ccccc1NC(=O)CN1CCc2ccccc2C1	n	n	n	n
COc1ccc(NC(=O)C(NC(C)=O)C(=O)Nc2ccc(F)cc2)cc1 (centres undefined)	x	n	x	n
N#C/C(=C(/O)COC(=O)Cc1c[nH]c2ccccc12)c1nc2ccccc2[nH]1	n	14	u	65
CCCc1cc(=O)oc2cc(OCC(=O)Nc3ccccn3)ccc12	n	25.0	u	66.5
CCn1cc(Cl)c(C(=O)Nc2ccc3c(c2)OCCO3)n1	u	44	10µM	168
CN(C)c1ccc(/C=N/Nc2nc3ccccc3o2)cc1	5.6µM	n	u	n
O=C(Cn1cnc2ccccc2c1=O)N/N=C/c1ccc(Br)cc1	n	n	n	n
COc1ccc(NC(=O)c2oc3ccccc3c2NC(=O)c2ccc(OC)c(OC)c2)c(OC)c1	n	x	n	x
Cn1cccc1CC(=O)N/N=C/c1cccc2ccccc12	n	22.1	n	33.1
